The panel holds about 83,000 compounds, 20% with a hit somewhere; the sample as a whole holds those more often.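 Method: cells in 96-well plates; compound added at one concentration; 48 h incubation; percent growth measured; values under 10 scored active.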 Calls of active or inactive are those of the source.
How the values were obtained:
Test in all cases: NCI-60 one-dose screen, 48 h (100 = growth as untreated, 0 = no growth, -100 = all killed)
Settings in all cases: 10 µM unless noted
SR leukemia = system: SR leukemia
RPMI-8226 leukemia = system: RPMI-8226 leukemia
OVCAR-8 ovarian = system: OVCAR-8 ovarian
OVCAR-4 ovarian = system: OVCAR-4 ovarian
SK-OV-3 ovarian = system: SK-OV-3 ovarian
IGROV1 ovarian = system: IGROV1 ovarian
OVCAR-3 ovarian = system: OVCAR-3 ovarian
HS 578T breast = system: HS 578T breast
NCI/ADR-RES ovarian = system: NCI/ADR-RES ovarian
T-47D breast = system: T-47D breast
BT-549 breast = system: BT-549 breast
MDA-MB-435 melanoma = system: MDA-MB-435 melanoma
SW-620 colon = system: SW-620 colon
MCF7 breast = system: MCF7 breast
HCT-116 colon = system: HCT-116 colon
HCC-2998 colon = system: HCC-2998 colon
KM12 colon = system: KM12 colon
OVCAR-5 ovarian = system: OVCAR-5 ovarian

| SMILES | growth (SR leukemia) | growth (RPMI-8226 leukemia) | growth (OVCAR-8 ovarian) | growth (OVCAR-4 ovarian) | growth (SK-OV-3 ovarian) | growth (IGROV1 ovarian) | growth (OVCAR-3 ovarian) | growth (HS 578T breast) | growth (NCI/ADR-RES ovarian) | growth (T-47D breast) | growth (BT-549 breast) | growth (MDA-MB-435 melanoma) | growth (SW-620 colon) | growth (MCF7 breast) | growth (HCT-116 colon) | growth (HCC-2998 colon) | growth (KM12 colon) | growth (OVCAR-5 ovarian) |
| --- | --- | --- | --- | --- | --- | --- | --- | --- | --- | --- | --- | --- | --- | --- | --- | --- | --- | --- |
| O=S(=O)(NCCCNc1cc(-c2cn(-c3ccccc3)nc2-c2ccccc2)ccn1)c1ccc(C(F)(F)F)cc1 | 39.3% (inactive) | 44.1% (inactive) | 54.6% (inactive) | 58.7% (inactive) | 68.9% (inactive) | 59.2% (inactive) | 72% (inactive) | 61% (inactive) | 46.2% (inactive) | 38.7% (inactive) | 71.2% (inactive) | 50% (inactive) | 71.1% (inactive) | 39.2% (inactive) | 43.2% (inactive) | 64.1% (inactive) | 40.5% (inactive) |  |
| COc1ccc(-c2cc(=O)[nH]c3c(OC)c4ccccc4c(OC)c23)cc1 | -14% (active) |  | 33.3% (inactive) | 30.8% (inactive) | 2.24% (active) | 32.8% (inactive) | -43.2% (active) | -6.69% (active) | 3.17% (active) | 31.6% (inactive) | 26% (inactive) | -28.9% (active) | 19.6% (inactive) | 13.4% (inactive) | 12.1% (inactive) | 0.772% (active) | 2.11% (active) | 36.3% (inactive) |
| NC(CC(=O)O)C(=O)OCc1ccccc1 (stereo not drawn) | 107% (inactive) | 98.7% (inactive) | 101% (inactive) | 89.6% (inactive) | 82.9% (inactive) | 105% (inactive) | 110% (inactive) |  | 101% (inactive) | 83.8% (inactive) | 108% (inactive) | 86.3% (inactive) | 107% (inactive) | 104% (inactive) | 96.9% (inactive) | 104% (inactive) | 106% (inactive) |  |
| COc1ccc(S(=O)(=O)NCCCNc2cc(-c3c(-c4cccc(OC)c4)nc4sccn34)ccn2)cc1 | 43.5% (inactive) | 13.1% (inactive) | 38.5% (inactive) | 36.4% (inactive) | 73.4% (inactive) | 51.8% (inactive) | 52.1% (inactive) | 62.9% (inactive) | 32.5% (inactive) | 2.13% (active) | 45.1% (inactive) | 44.4% (inactive) | 63.7% (inactive) | 34.5% (inactive) | 47.3% (inactive) | 70.7% (inactive) | 39.6% (inactive) |  |
| O=C1OC2C(I)C3CC2C1C3c1ccccc1 (stereo not drawn) | 86.8% (inactive) |  | 112% (inactive) | 96.3% (inactive) | 116% (inactive) | 111% (inactive) | 120% (inactive) | 143% (inactive) | 101% (inactive) | 95.2% (inactive) | 152% (inactive) | 131% (inactive) | 96.1% (inactive) | 109% (inactive) | 96.8% (inactive) | 105% (inactive) | 108% (inactive) | 93% (inactive) |
| CC1(C)OCC2OC3(C(=O)O)OC(C)(C)OC3C2O1 (stereo not drawn) | 101% (inactive) | 117% (inactive) |  | 118% (inactive) | 101% (inactive) | 106% (inactive) | 99.2% (inactive) | 102% (inactive) | 107% (inactive) | 95.4% (inactive) | 105% (inactive) | 104% (inactive) | 109% (inactive) | 112% (inactive) | 106% (inactive) | 102% (inactive) | 100% (inactive) | 106% (inactive) |
| OC(c1cccc(C(F)(F)F)c1)c1cnccc1NC1CCCCCC1 (stereo not drawn) | -14.7% (active) | -30.1% (active) | 58.2% (inactive) | 52.7% (inactive) | 71.4% (inactive) |  | 57.5% (inactive) | 64.4% (inactive) | 39.2% (inactive) | -3.18% (active) | 71.4% (inactive) | 32.6% (inactive) | 3.19% (active) | -6.03% (active) | 14.4% (inactive) | -70.1% (active) | 3.96% (active) |  |
| Cc1cc(=O)oc2cc(Oc3nc(-c4cccs4)cn4c(-c5cccs5)cnc34)ccc12 | 45.6% (inactive) | 70.3% (inactive) | 52.5% (inactive) | 54.1% (inactive) | 90.6% (inactive) | 79.2% (inactive) | 68% (inactive) | 67.6% (inactive) | 53.4% (inactive) | 54.7% (inactive) | 25% (inactive) | 61.3% (inactive) | 56.7% (inactive) | 59.9% (inactive) | 58.7% (inactive) | 78.1% (inactive) | 59.6% (inactive) |  |
| CC(C)Oc1nc2c(c(=O)n(C)c(=O)n2C)n1C | 104% (inactive) |  | 103% (inactive) | 115% (inactive) | 102% (inactive) | 102% (inactive) | 110% (inactive) | 116% (inactive) | 98.1% (inactive) | 90.3% (inactive) | 109% (inactive) | 105% (inactive) | 102% (inactive) | 95.2% (inactive) | 101% (inactive) | 101% (inactive) | 105% (inactive) | 106% (inactive) |
| O=C1C=CC(=O)N1c1ccc(Cc2ccc(N3C(=O)C=CC3=O)cc2)cc1 | 92.6% (inactive) |  | 103% (inactive) | 201% (inactive) | 101% (inactive) | 89.7% (inactive) | 125% (inactive) | 94.7% (inactive) | 99.4% (inactive) | 89.8% (inactive) | 95.8% (inactive) | 104% (inactive) | 110% (inactive) | 89.5% (inactive) | 89% (inactive) | 102% (inactive) | 100% (inactive) | 86.4% (inactive) |
| O=C(Nc1ccc(Oc2ccc(F)cc2)c(Cl)c1)c1cccnc1 | 75.1% (inactive) |  | 98.6% (inactive) | 85.2% (inactive) | 110% (inactive) | 95.4% (inactive) | 85.8% (inactive) | 91.5% (inactive) | 85.1% (inactive) | 70.6% (inactive) | 92.5% (inactive) | 41.5% (inactive) | 92.7% (inactive) | 76.7% (inactive) | 88.2% (inactive) | 91.2% (inactive) | 76.4% (inactive) | 99.9% (inactive) |
| COc1ccc(CNc2nccnn2)cc1 | 52.1% (inactive) | 108% (inactive) |  | 111% (inactive) | 109% (inactive) | 101% (inactive) | 105% (inactive) | 111% (inactive) | 99.4% (inactive) | 105% (inactive) | 114% (inactive) | 102% (inactive) | 104% (inactive) | 99.4% (inactive) | 101% (inactive) | 98.7% (inactive) | 99.3% (inactive) | 96.4% (inactive) |
| N=S(=O)(NC(=O)c1ccc(Cl)cc1Cl)c1ccc(Br)s1 (stereo not drawn) | 75% (inactive) | 86.5% (inactive) | 90.9% (inactive) |  | 96.4% (inactive) | -1.49% (active) | 105% (inactive) |  | 91.3% (inactive) | 103% (inactive) | 99.5% (inactive) | 96.2% (inactive) | 80.9% (inactive) | 91.5% (inactive) | 80.6% (inactive) | 102% (inactive) | 88.5% (inactive) |  |
| CC(C)[C@@H]1CC[C@]2(C(=O)NCCCCN=C(N)N)CC[C@]3(C)[C@H](CC[C@@H]4[C@@]5(C)CCC(=O)C(C)(C)[C@@H]5CC[C@]43C)[C@@H]12 | 33.6% (inactive) | 36.3% (inactive) | 70.2% (inactive) | 84.3% (inactive) | 91.7% (inactive) | 25.6% (inactive) | 55.4% (inactive) |  | 101% (inactive) | 37.4% (inactive) | 90.5% (inactive) | 56.2% (inactive) | 71.3% (inactive) | 33.5% (inactive) | 72.9% (inactive) | 53.7% (inactive) | 40.9% (inactive) |  |

From PubChem BioAssay (NCI)
